The results in this text go back to PubChem BioAssay (NCI).

Compounds without any hit were thinned out: in the full panel of roughly 79,000, 15% have a hit. Unmarked numbers belong to inactive results. The source made the active and inactive calls. No stated cut-off is given here; in the data, active means growth inhibition above about 70%; inactive means the rest.

A short description of assay [1]: NCI Yeast Anticancer Drug Screen. Data for the rad50 strain (AID 155).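 Further: 0% = growth of vehicle-only cultures of the same strain.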 Particulars: S. cerevisiae rad50 strain growth inhibition, stronger effect = higher value. The gist of the method:
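Relative growth inhibition (compound vs vehicle) was measured in yeast with a defined repair-gene alteration.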

The nature of assay [2]: NCI Yeast Anticancer Drug Screen. Data for the mec2-1 strain (AID 157). Particulars: S. cerevisiae mec2-1 strain, stronger effect = higher value. The procedure, abridged:
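Yeast mec2-1 mutant treated with compound. Readout: growth inhibition vs vehicle controls.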

The nature of assay [3]: NCI Yeast Anticancer Drug Screen. Data for the sgs1 mgt1 strain (AID 161).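 Further: 0% = growth of cultures given vehicle only.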 The conditions noted are these: S. cerevisiae sgs1 mgt1 strain, stronger effect = higher value. The gist of the method:
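Mutant yeast exposed to compound; growth scored against vehicle-only wells.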

A short description of assay [4]: NCI Yeast Anticancer Drug Screen. Data for the cln2 rad14 strain (AID 165).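 Further: 0% = growth equal to vehicle treated cultures.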 The conditions noted are these: S. cerevisiae cln2 rad14 strain, stronger effect = higher value. The gist of the method:
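cln2 rad14 yeast strain; compound exposure; growth inhibition read vs vehicle controls.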

Assay [5] in a line: NCI Yeast Anticancer Drug Screen. Data for the bub3 strain (AID 167). Particulars: S. cerevisiae bub3 mutant strain, stronger effect = higher value. The procedure, abridged: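 Screening used yeast with an engineered genetic alteration affecting cell cycle control. Compound-exposed cultures were compared with vehicle cultures, and reduced growth was taken as inhibition.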
A short description of assay [6]: NCI Yeast Anticancer Drug Screen. Data for the mlh1 rad18 strain (AID 175). Particulars: S. cerevisiae mlh1 rad18 strain growth inhibition, stronger effect = higher value. The procedure, abridged: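 Yeast w/ defined DNA-repair lesions; compound exposure; growth vs vehicle controls → % inhibition.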
The mark [7] stands for this setting: at 5.0 µM (retest, dose inferred, filed as 0.5).
Setting [8] is: at 50.0 µM (retest, dose inferred, filed as 5.0).

Take `O=C(c1ccccc1)c1ccc(O)c2ncccc12`: the growth inhibition in assay [1] (setting [7]) is 23%; in assay [1] (setting [8]) it was 99% (active); in assay [1] (at 50.0 µM), 98.6% (active); in assay [2] (setting [7]), -11%; in assay [2] (setting [8]), 99% (active); in assay [2] (at 50.0 µM), 97.8% (active). Besides, the growth inhibition in assay [3] (setting [7]) was 10%; in assay [3] (setting [8]) it was 99% (active); in assay [3] (at 50.0 µM) it was 99% (active); in assay [4] (setting [7]), -8%; in assay [4] (setting [8]) it was 99% (active); in assay [4] (at 50.0 µM) it was 98% (active). Further, the growth inhibition in assay [5] (setting [7]) is 5%; in assay [5] (setting [8]), 99% (active); in assay [5] (at 50.0 µM) it was 98.5% (active); in assay [6] (setting [7]), 17%; in assay [6] (setting [8]), 98% (active); in assay [6] (at 50.0 µM), 98.3% (active).

For the compound `CC(=O)N1CC(=O)NC1=S`, the growth inhibition is -10% in assay [1] (setting [7]); -18% in assay [1] (setting [8]); 69.6% in assay [1] (at 50.0 µM); -11% in assay [2] (setting [7]); -14% in assay [2] (setting [8]); 39.9% in assay [2] (at 50.0 µM). Besides, the growth inhibition in assay [3] (setting [7]) was -5%; in assay [3] (setting [8]), -17%; in assay [3] (at 50.0 µM), 25.3%; in assay [4] (setting [7]), -4%; in assay [4] (setting [8]), 7%; in assay [4] (at 50.0 µM), 53.1%. Moreover, the growth inhibition in assay [5] (setting [7]) is -36%; in assay [5] (setting [8]), -12%; in assay [5] (at 50.0 µM) it was 5.45%; in assay [6] (setting [7]), -24%; in assay [6] (setting [8]) it was -33%; in assay [6] (at 50.0 µM) it was 67.3%.

In the case of `c1ccc(C2NCCNC2c2ccccc2)cc1` (stereo not given), the growth inhibition in assay [1] (setting [7]) was 1%; in assay [1] (setting [8]) it was -5%; in assay [1] (at 50.0 µM), 2.15%; in assay [2] (setting [7]), 0%; in assay [2] (setting [8]), -10%; in assay [2] (at 50.0 µM), 15%. The growth inhibition in assay [3] (setting [7]) was 0%; in assay [3] (setting [8]) it was -9%; in assay [3] (at 50.0 µM), 22.3%; in assay [4] (setting [7]) it was 3%; in assay [4] (setting [8]), -6%; in assay [4] (at 50.0 µM) it was -1.8%. The growth inhibition in assay [5] (setting [7]) is 4%; in assay [5] (setting [8]), 5%; in assay [5] (at 50.0 µM), 55.3%; in assay [6] (setting [7]), -3%; in assay [6] (setting [8]), -7%; in assay [6] (at 50.0 µM) it was -19.2%.

In the case of `O=C(Nc1cccc(C(F)(F)F)c1)Oc1ccc(Cl)c2cccnc12`, the growth inhibition is 77% (active) in assay [1] (setting [7]); 98% (active) in assay [1] (setting [8]); 89.8% (active) in assay [1] (at 50.0 µM); 66% in assay [2] (setting [7]); 99% (active) in assay [2] (setting [8]); 91.8% (active) in assay [2] (at 50.0 µM). Besides, the growth inhibition in assay [3] (setting [7]) was 98% (active); in assay [3] (setting [8]), 99% (active); in assay [3] (at 50.0 µM) it was 92.8% (active); in assay [4] (setting [7]), 90% (active); in assay [4] (setting [8]) it was 98% (active); in assay [4] (at 50.0 µM) it was 88.9% (active). For the same compound, the growth inhibition in assay [5] (setting [7]) was 94% (active); in assay [5] (setting [8]) it was 99% (active); in assay [5] (at 50.0 µM) it was 91.7% (active); in assay [6] (setting [7]), 71% (active); in assay [6] (setting [8]), 99% (active); in assay [6] (at 50.0 µM), 91.7% (active).

As for `CC(C)Nc1ccc(Nc2ccc(NC(C)C)cc2)cc1`, the growth inhibition is 0% in assay [1] (setting [7]); 81% (active) in assay [1] (setting [8]); 65.7% in assay [1] (at 50.0 µM); -21% in assay [2] (setting [7]); 74% (active) in assay [2] (setting [8]); 97% (active) in assay [2] (at 50.0 µM). Further, the growth inhibition was -1% in assay [3] (setting [7]); 59% in assay [3] (setting [8]); 48% in assay [3] (at 50.0 µM); -10% in assay [4] (setting [7]); 73% (active) in assay [4] (setting [8]); 92.9% (active) in assay [4] (at 50.0 µM). In addition, the growth inhibition in assay [5] (setting [7]) was -7%; in assay [5] (setting [8]), 80% (active); in assay [5] (at 50.0 µM), 92.5% (active); in assay [6] (setting [7]) it was -15%; in assay [6] (setting [8]), 51%; in assay [6] (at 50.0 µM) it was 92.3% (active).

For the compound `N#CC(=C1SCS1)[N+](=O)[O-]`, the growth inhibition in assay [1] (setting [7]) is 91% (active); in assay [1] (setting [8]), 99% (active); in assay [1] (at 50.0 µM), 91.1% (active); in assay [2] (setting [7]), 98% (active); in assay [2] (setting [8]), 100% (active); in assay [2] (at 50.0 µM) it was 92.4% (active). In addition, the growth inhibition in assay [3] (setting [7]) was 98% (active); in assay [3] (setting [8]), 100% (active); in assay [3] (at 50.0 µM) it was 92% (active); in assay [4] (setting [7]) it was 31%; in assay [4] (setting [8]) it was 99% (active); in assay [4] (at 50.0 µM), 92.2% (active). Also, the growth inhibition was 95% (active) in assay [5] (setting [7]); 99% (active) in assay [5] (setting [8]); 89.9% (active) in assay [5] (at 50.0 µM); 98% (active) in assay [6] (setting [7]); 99% (active) in assay [6] (setting [8]); 92.7% (active) in assay [6] (at 50.0 µM).

For `CCCCCC/C=C1\CCC(CN2CCCC2)C1=O` (stereo not given), the growth inhibition in assay [1] (setting [7]) was 52%; in assay [1] (setting [8]), 97% (active); in assay [1] (at 50.0 µM), 91% (active); in assay [2] (setting [7]), 33%; in assay [2] (setting [8]), 99% (active); in assay [2] (at 50.0 µM), 70.7% (active). The growth inhibition is 59% in assay [3] (setting [7]); 96% (active) in assay [3] (setting [8]); 90.4% (active) in assay [3] (at 50.0 µM); 71% (active) in assay [4] (setting [7]); 87% (active) in assay [4] (setting [8]); 81.9% (active) in assay [4] (at 50.0 µM). Further, the growth inhibition is 66% in assay [5] (setting [7]); 99% (active) in assay [5] (setting [8]); 79.5% (active) in assay [5] (at 50.0 µM); 78% (active) in assay [6] (setting [7]); 98% (active) in assay [6] (setting [8]); 89.2% (active) in assay [6] (at 50.0 µM).

Consider `NC(=S)N/N=C\c1nccc2c(N)cccc12`, for which the growth inhibition is 6% in assay [1] (setting [7]); 87% (active) in assay [1] (setting [8]); 61.4% in assay [1] (at 50.0 µM); 35% in assay [2] (setting [7]); 89% (active) in assay [2] (setting [8]); 76.7% (active) in assay [2] (at 50.0 µM). For the same compound, the growth inhibition was 9% in assay [3] (setting [7]); 81% (active) in assay [3] (setting [8]); 74% (active) in assay [3] (at 50.0 µM); -12% in assay [4] (setting [7]); 81% (active) in assay [4] (setting [8]); 36.4% in assay [4] (at 50.0 µM). In addition, the growth inhibition in assay [5] (setting [7]) was 0%; in assay [5] (setting [8]) it was 85% (active); in assay [5] (at 50.0 µM), 74.8% (active); in assay [6] (setting [7]), 10%; in assay [6] (setting [8]) it was 85% (active); in assay [6] (at 50.0 µM), 67.5%.

Turning to `CCC(=O)c1cc([N+](=O)[O-])c(Br)s1`, the growth inhibition in assay [1] (setting [7]) is 99% (active); in assay [1] (setting [8]), 99% (active); in assay [1] (at 50.0 µM) it was 99.7% (active); in assay [2] (setting [7]) it was 99% (active); in assay [2] (setting [8]), 100% (active); in assay [2] (at 50.0 µM), 99.6% (active). Besides, the growth inhibition is 100% (active) in assay [3] (setting [7]); 100% (active) in assay [3] (setting [8]); 99.6% (active) in assay [3] (at 50.0 µM); 99% (active) in assay [4] (setting [7]); 99% (active) in assay [4] (setting [8]); 98.8% (active) in assay [4] (at 50.0 µM). Moreover, the growth inhibition in assay [5] (setting [7]) was 100% (active); in assay [5] (setting [8]), 99% (active); in assay [5] (at 50.0 µM), 99.5% (active); in assay [6] (setting [7]), 99% (active); in assay [6] (setting [8]), 99% (active); in assay [6] (at 50.0 µM), 99.5% (active).

In the case of `O=C(Nc1ccc(Cl)c(Cl)c1)OCc1ccco1`, the growth inhibition in assay [1] (setting [7]) was 51%; in assay [1] (setting [8]), 68%; in assay [1] (at 50.0 µM) it was 91.4% (active); in assay [2] (setting [7]), 38%; in assay [2] (setting [8]), 66%; in assay [2] (at 50.0 µM), 93% (active). Further, the growth inhibition in assay [3] (setting [7]) is 47%; in assay [3] (setting [8]), 99% (active); in assay [3] (at 50.0 µM), 92.9% (active); in assay [4] (setting [7]) it was 35%; in assay [4] (setting [8]), 90% (active); in assay [4] (at 50.0 µM), 91.7% (active). Moreover, the growth inhibition is 41% in assay [5] (setting [7]); 81% (active) in assay [5] (setting [8]); 93.1% (active) in assay [5] (at 50.0 µM); 48% in assay [6] (setting [7]); 76% (active) in assay [6] (setting [8]); 92% (active) in assay [6] (at 50.0 µM).
